Data taken from the supplement of paper PMC10681739.

What follows are sequences tested against T1, ETS1 (UniProt P14921) (assay: TF binding intensity (PBM fluorescence), negative control probe (arbitrary fluorescence units); higher = stronger binding).
T1 sequence: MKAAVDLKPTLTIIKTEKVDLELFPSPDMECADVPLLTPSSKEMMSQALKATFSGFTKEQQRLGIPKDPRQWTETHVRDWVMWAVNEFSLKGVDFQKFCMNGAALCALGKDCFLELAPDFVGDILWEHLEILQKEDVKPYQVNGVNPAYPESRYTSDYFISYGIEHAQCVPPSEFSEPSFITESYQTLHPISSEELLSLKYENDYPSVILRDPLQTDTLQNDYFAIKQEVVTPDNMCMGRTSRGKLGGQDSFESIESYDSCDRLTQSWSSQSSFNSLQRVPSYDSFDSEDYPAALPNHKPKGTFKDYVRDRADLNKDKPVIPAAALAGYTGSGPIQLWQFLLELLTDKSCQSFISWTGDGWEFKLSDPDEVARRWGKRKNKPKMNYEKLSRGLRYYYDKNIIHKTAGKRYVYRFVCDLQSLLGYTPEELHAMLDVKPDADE
Protocol: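 gcPBM negative-control 36-bp genomic probes lacking TF binding sites. Each was incubated with recombinant human ETS1 or RUNX1 alone and detected by antibody fluorescence. Values are medians over replicate spots (4 spots for the ETS1-RUNX1 arrays, 3 for the ETS1-ETS1 array). The probes sit in constant array flanks that are not printed.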
With “AAGCCTGGAGTTGGGGTGGTGGGGTGAGAATCAGCC (protein concentration 10 nM)” the TF binding intensity was 170.
For “ATTCTTCTAATAATCCAGTTTGAGTGGATCCTCTGT (protein concentration 10 nM)”, the TF binding intensity was 112.
For “AAAACTAAAAGTAGAACCACCATATGATCCAGTAAT (protein concentration 1 nM)”, the TF binding intensity was 504.
“ATTTCTTGAGAAATCTGTGGTTATTATTTAACTCTT (protein concentration 1 nM)” gave a TF binding intensity of 461.
With “ATAAAACACAGTGTACAGTGACCTTTTAATCACAAC (protein concentration 10 nM)” the TF binding intensity was 132.
Sequence “GGCTGGTAGAAATACTGCGGCTAATAAAGGCGTGGA (protein concentration 1 nM)” has a TF binding intensity of 425.
